Sampled rows, rich in hits. Any-hit rate of the full collection: about 7.1%.
SW480 rerep: A quantitative high throughput screen for small molecules that induce DNA re-replication in SW480 colon adenocarcinoma cells. SW480 DNA re-replication, Hoechst DNA content imaging, 48 h. Potency, µM (highest dose often 46.1 µM), hits mostly activators. AID 624297, 2012. 340,000 tested, 1.8% active; further: nearly all actives have a fitted effect of over 55% in size
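Readout is total intensity of Hoechst-stained nuclei, excited at 405 nm and collected at 500-530 nm. Compound treatment lasted 48 hr at 37 C in 5% CO2 before staining.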
PINK1 expr mod: A Quantitative High throughput Screen to Identify Chemical Modulators of PINK1 Expression. Potency, µM (top dose mostly 76.6 µM), hits mostly activators. 410,000 tested, 0.2% active. PINK1 immunofluorescence, high-content cytometry, 24 h. AID 624263, 2012; active means well fitted activation curve with a large enough effect; inconclusive means small, poorly fitted or top-dose-only effect; cell line not stated here; further: nearly all actives have a fitted effect of over 65% in size
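A stable cell line was treated with compounds at 5 concentrations for 24 hours, with CCCP as control. PINK1 levels and mitochondrial localization were measured by immunofluorescence with mitochondrial, cell and nuclear markers after fixation, read by laser-scanning cytometry.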
IL1B secr inh: qHTS for Inhibitors of Inflammasome Signaling: IL-1-beta AlphaLISA Primary Screen. THP-1 LPS/ATP IL-1B secretion, AlphaLISA, 16 h; hits give low values. activity change, % at 57.5 µM. AID 743279, 2014. 360,000 tested, 4.7% active; in the data active means activity change below about -50%; inconclusive means mostly about -30% to -49%
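Secreted IL-1B measured by AlphaLISA bead assay after 16 h compound exposure of THP-1 cells; compounds (final up to 57.5 uM) added 1 h before LPS (250 ng/mL) and ATP (1.25 mM) stimulation; lower signal means less secretion.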
ATXN2 expr inh: Primary qHTS for Inhibitors of ATXN expression; HEK-293 ATXN2-luciferase reporter, luminescence, 24 h; Potency, µM (titrated, usually from 57 µM), actives largely listed as inhibitors; 360,000 tested, 0.72% active; AID 1745845, 2022; further: nearly all actives have a fitted effect of over 55% in size
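qHTS (up to 57 uM final) was run with 24 h compound exposure of reporter cells at 37 °C. Each well was multiplexed: SteadyGlo luminescence measured ATXN2-luciferase expression after a fluorogenic Gly-Phe-AFC viability readout (25 uM final).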
MCF10A rereplic: A quantitative high throughput screen for small molecules that induce DNA re-replication in MCF 10a normal breast cells. Potency, µM (highest dose often 46.1 µM), most hits filed as activators. MCF 10A DNA re-replication, Hoechst nuclear intensity, 48 h. 350,000 tested, 2.9% active; further: nearly all actives have a fitted effect of over 50% in size
S2 tox: Viability Counterscreen for Primary qHTS for Inhibitors of ATXN expression; 400,000 tested, 0.49% active; Potency, µM (doses to about 56.7 µM), hits mostly cytotoxic; S2 cells (HEK-293 line with an ATXN2-luciferase reporter) viability, CellTiter-Fluor protease fluorescence, 24 h; further: nearly all actives have a fitted effect of over 40% in size
Numbers stand for hits; - = inactive; ? = inconclusive; . = no result shown. Unless noted, the call rests on the fitted dose curve; in most records, active means well fitted curve in the direction sought with a large enough effect; inconclusive means small, poorly fitted or top-dose-only effect, or another doubt; inactive means no such curve, though single readings can be large; an effect the other way counts as inactive or inconclusive.

SMILES	SW480 rerep	PINK1 expr mod	IL1B secr inh	ATXN2 expr inh	MCF10A rereplic	S2 tox
Cn1c(=O)c2sccc2n2c(CCCC(=O)Nc3ccc(Oc4ccc(Cl)cc4)cc3)nnc12	.	-	.	.	.	.
Cc1ccc(C(=O)Nc2ncc([N+](=O)[O-])s2)cc1	-	35µM	-67	2.8µM	-	?
COC(=O)COc1cccc2c(=O)n(CC(=O)NCc3ccc(F)cc3)ccc12	5.8µM	-	-	-	10µM	?
CCCN(CC(=O)Nc1ccccc1C)C(=O)c1ccc(N2CCCC(C)C2)c([N+](=O)[O-])c1 (stereo unspecified)	-	-	-71	-	?	-
CCOC(=O)c1cc(-c2ccc(F)cc2)n(CCC(=O)Nc2ccccc2OC)c1C	.	-	.	.	.	.
O=C(c1ccc(-c2ccc([N+](=O)[O-])cc2)o1)N1CCCC(C(F)(F)F)C1 (stereo unspecified)	-	-	-52.7	-	-	-
COc1cccc(/C=N/NC(=O)C(=O)N2CCCCCC2)c1O	?	-	-	-	-	-
O=S(=O)(c1ccc(Cl)cc1)N1CCN(Cc2c[nH]c3ccccc23)CC1	-	.	-	.	-	.
O=C(CSc1ccccn1)Nc1nonc1[N+](=O)[O-]	-	-	-99	.	-	13µM
COc1cc(-c2onc3ccc(Br)cc23)cc(OC)c1OC	18.4µM	-	-	-	?	?
COc1ccc(C2c3c4c(n(C)c3CCN2C)CCN(C)C4c2ccc(OC)cc2)cc1 (stereo unspecified)	?	-	-55	-	-	-
COc1ccc(-c2nc(CSCC(=O)N3CCN(c4cccc(C)c4C)CC3)c(C)o2)cc1OC	.	-	.	?	.	32µM
COC(=O)c1c(NC(=O)c2c(-c3ccccc3Cl)noc2C)sc2c1CCC2	-	-	-	-	-	-
COc1cc(NC(=O)c2cccs2)c(OC)cc1NC(=O)CCC(=O)Nc1ccc2ncccc2c1	?	-	-	?	21µM	?
CNC(=S)N(CCc1c(C)[nH]c2ccc(C)cc12)Cc1ccco1	-	-	-	-	?	?
CCn1c2c(c3cc(Br)ccc31)CCC/C2=N\O	-	-	-	-	13µM	-
COc1cc(OC)c(C=CC(=O)c2ccccc2O)c(OC)c1	?	-	-59	-	-	?
Cc1ccc(NC(=O)Cc2ccc(NC(=O)N3CCCCc4ccccc43)cc2)cc1Cl	.	-	.	-	.	-
Cn1c(=NC(=O)CCl)sc2ccccc21	?	-	-120	?	15µM	32µM
CCC(CO)Oc1cc(NC(=O)c2ccccc2[N+](=O)[O-])c2ncn(C(C)C)c2c1 (stereo unspecified)	-	-	-	-	-	?
CC1=CC(C)(C)n2c(O)c(N=NC(N)=S)c3cc(C)cc1c32	16µM	-	-	-	?	-
Cc1ccc(C(C(=O)NC2CCCCC2)N(C(=O)CCCC(=O)Nc2ccccn2)c2ccc3c(c2)OCCO3)cc1 (stereo unspecified)	-	-	?	-	-	-
Nc1ncc(-c2ccc(F)cc2)nc1N1CCN(CCO)CC1	.	-	-	-	.	-
Fc1ccc(-c2csc(-c3ccncc3)n2)cc1	-	-	-	-	-	-
O=S(=O)(Nc1cc2nc3ccccc3nc2n1Cc1ccccc1)c1ccc(Cl)cc1	10µM	?	-91.3	-	7.31µM	.
SMILES	SW480 rerep	PINK1 expr mod	IL1B secr inh	ATXN2 expr inh	MCF10A rereplic	S2 tox
OC(CNC1CCCc2ccccc21)COc1c(Cl)cccc1Cl (stereo unspecified)	?	-	-101.1	?	?	-
CC(O)CNC(=O)C(=O)Nc1c2c(nn1-c1ccc(Cl)cc1)CSC2 (stereo unspecified)	.	-	.	-	.	-
CCOC(=O)c1sc(N/N=C/c2cc(Br)c(O)c(OC)c2)nc1C	-	-	-	.	?	-
COc1ccc(-c2csc(N(C)C(=O)c3cccs3)n2)cc1	-	-	-60	-	?	-
O=S(=O)(Nc1cccc2cccnc12)c1ccc(S(=O)(=O)N2CCCC2)cc1	2.9µM	.	-71	?	?	-
O=C(CSc1n[nH]c(-c2ccccn2)n1)Nc1ccc(F)cc1	3.3µM	-	-	?	?	-
Clc1ccc2nc(N3CCN(c4ccccc4)CC3)sc2c1	-	-	-	-	-	?
CC(C)(C)OC(=O)N1CCN(C(=O)c2[nH]cnc2C(=O)Nc2ccc(Cl)cc2)CC1	-	-	-52.2	-	-	-
CC(NC(CCc1ccccc1)C(=O)O)C(=O)N1C(=O)N(C)CC1C(=O)O (stereo unspecified)	.	.	.	-	.	-
O=C(Nc1nnc(N2CCCC2)s1)Nc1cc(F)ccc1F	.	-	.	-	.	-
COc1ccc(C[C@H]2CN3C(=NC[C@H]3Cc3ccccc3)N2CCNC(=O)CCC2CCCCC2)cc1	-	-	-	35µM	?	35µM
Cc1ccc([N+](=O)[O-])cc1N=Nc1c(C)[nH]n(C(N)=S)c1=O	-	-	-	.	-	?
Cc1cccc2cc(/C=N/NC(=O)c3ccncc3)c(Cl)nc12	-	-	-	-	-	-
O=C(NC[C@@H]1CCCO1)c1cccc2c1C(=O)c1ccc(Cl)cc1S2(=O)=O	-	-	-54	-	-	?
Cc1ccc(C(=O)CSc2nnc(-c3ccccc3)n2-c2ccccc2)cc1	.	-	.	-	.	-
O=c1[nH]nc(Cc2ccccc2)c2ccccc12	-	-	-	-	?	-
O=C(N/N=C\c1ccc([N+](=O)[O-])s1)c1cncc(Br)c1	5.8µM	?	-58	10µM	7.3µM	28µM
COc1cccc(C(=O)/C=C/Nc2ccc(S(=O)(=O)Nc3cccc(C(C)=O)c3)cc2)c1	21µM	-	-	?	10µM	?
COc1ccc(OC)c(C2CC(=O)c3c([nH]c(C(=O)OC4CCC(C)CC4)c3C)C2)c1 (stereo unspecified)	.	-	.	-	.	?
O=C(CCc1nc2ccccc2s1)N1CCN(c2ccccc2)CC1	-	-	-	.	-	-
COc1cc(/C=C(/C#N)c2nc3ccccc3[nH]2)ccc1OCC(=O)Nc1ccccc1C	-	-	-	-	18.4µM	.

Bioassay records: PubChem, National Center for Advancing Translational Sciences (NCATS)
